Only some compounds are listed: those with a hit (about 3.5% of all), similar ones and a draw of the others.
FBW7 activator = FBW7 E3 ligase activators, primary screen, biochemical, AlphaScreen, human; AlphaScreen FBW7–phospho-cyclin E peptide binding, activator screen; normalized activity (activation), % at 26.1 µM; 0.13% of 650,000 active; AID 1259310, 2017; F-box/WD repeat-containing protein 7 (Homo sapiens), Q969H0; in the data active = normalized activity above about 1.9%;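 note: purified mutant Fbw7 with reduced substrate affinity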
Target sequence (Q969H0 whole entry, looked up): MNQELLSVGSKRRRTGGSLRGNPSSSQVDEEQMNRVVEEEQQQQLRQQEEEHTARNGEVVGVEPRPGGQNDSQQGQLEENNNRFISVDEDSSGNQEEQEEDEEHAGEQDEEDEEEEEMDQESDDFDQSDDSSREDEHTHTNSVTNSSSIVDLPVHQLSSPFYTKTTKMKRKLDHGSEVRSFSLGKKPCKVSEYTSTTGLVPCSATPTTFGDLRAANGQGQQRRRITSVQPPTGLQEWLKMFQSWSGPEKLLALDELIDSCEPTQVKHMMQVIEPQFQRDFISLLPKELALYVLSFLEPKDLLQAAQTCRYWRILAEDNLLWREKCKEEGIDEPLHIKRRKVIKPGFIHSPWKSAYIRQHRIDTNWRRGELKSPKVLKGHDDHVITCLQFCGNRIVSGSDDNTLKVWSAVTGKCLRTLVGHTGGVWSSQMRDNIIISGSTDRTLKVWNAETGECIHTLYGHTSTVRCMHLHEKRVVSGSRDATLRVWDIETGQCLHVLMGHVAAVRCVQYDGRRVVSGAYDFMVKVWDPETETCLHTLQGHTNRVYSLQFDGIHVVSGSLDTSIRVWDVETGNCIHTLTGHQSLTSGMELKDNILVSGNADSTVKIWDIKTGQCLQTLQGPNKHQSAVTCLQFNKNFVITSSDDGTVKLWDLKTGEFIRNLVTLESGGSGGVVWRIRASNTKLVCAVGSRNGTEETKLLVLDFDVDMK
TEAD-YAP inh = TEAD-YAP interaction inhibition, primary screen, TEAD-YAP interaction inhibitor project, luminescence, HEK-TIYL cells; TEAD-Gal4/YAP UAS-luciferase luminescence; inhibition, % at 9.12 µM; 1.4% of 640,000 active; AID 1259422, 2018; in the data active = inhibition above about 32%
GPR151 activ = activators of human GPR151, primary screen, cell-based, PathHunter beta-arrestin, luminescence; PathHunter beta-arrestin GPR151 cells; AID 1508602, 2020; activation, % at 11.2 µM; 1% of 650,000 active; G-protein coupled receptor 151 (Homo sapiens), Q8TDV0; in the data active = activation above about 4.9%
MITF inh = MITF inhibitors, primary screen, biochemical, AlphaScreen, human; Microphthalmia-associated transcription factor (Homo sapiens), O75030; AlphaScreen MITF homodimerization, bead proximity signal; inhibition, % at 2.6 µM; 0.91% of 650,000 active; in the data active = inhibition above about 50%
GPR151 confirm = GPR151 activators, triplicate retest, confirmation, cell-based, PathHunter beta-arrestin, luminescence; activation, % at 11.2 µM; shares compounds with GPR151 activ; GPR151 PathHunter beta-arrestin cells, 90 min; % of EA-reagent control over plate median; 6,700 tested, under 10 active;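 active = mean percent activation across replicates above the confirmation screen cutoff of 4.91%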
GPR119 ag = GPR119 activators in beta-arrestin cells, counter-screen for GPR151 activator project, cell-based, PathHunter beta-arrestin, luminescence, triplicate; 90 min; 0 = compound-well median, 100 = enzyme-acceptor control; shares compounds with GPR151 activ; activation, % at 11.2 µM; 0.3% of 6,700 active;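 active = mean percent activation in the counterscreen above 29.09%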;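 note: counterscreen on off-target GPR119 to flag nonselective hits from the GPR151 activator screen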
Large screens that a line does not name were inactive (follow-up assays come after a bar, where shown); ! = a repeat was not active.

O=C(CSc1nnc2ccc(-c3cccnc3)nn12)N1CCCC1	none
CCOP(=O)(OCC)c1nc(-c2cccc3ccccc23)oc1NCc1ccco1	GPR151 activ 5.3 | GPR151 confirm inactive | GPR119 ag inactive
O=C(NS(=O)(=O)c1ccccc1)c1ccccc1O	GPR151 activ 5.6 | GPR151 confirm inactive | GPR119 ag inactive
CC(C)c1ccc(/C=C/C(=O)Nc2ccccc2C(F)(F)F)cc1	none
O=C(Nc1cccc(F)c1)c1ccc(-c2ccccc2[N+](=O)[O-])o1	none
COc1ccc2sc(N(Cc3cccnc3)C(=O)c3ccccc3[N+](=O)[O-])nc2c1	GPR151 activ 8.6 | GPR151 confirm inactive | GPR119 ag inactive
Brc1ccc(-c2cc(-c3ccccc3)nc(-c3ccccc3)c2)cc1	none
NC(=O)C1(N2CCCCC2)CCN(C(=O)NC2CCCCC2)CC1	GPR151 activ 5.4 | GPR151 confirm inactive | GPR119 ag inactive
CC(C)NCC(O)COc1cccc2ccccc12 (stereo not drawn)	GPR151 activ 5.5! | GPR151 confirm inactive | GPR119 ag inactive
O=C(c1cc(Cl)ccc1Cl)N(CCn1cccn1)c1nc2c(F)cccc2s1	GPR151 activ 6.1 | GPR151 confirm inactive | GPR119 ag inactive
O=C1N(C2Cc3ccccc3C2)C[C@@H]2C[C@@H](c3cccc(-n4cccn4)c3)N3CCC[C@@]123	GPR151 activ 6.3 | GPR151 confirm inactive | GPR119 ag inactive
CCOC(=O)CSc1nc2ccccc2c(=O)n1CCc1ccccc1	none
O=C1CC(NCCCCO)C(=O)N1c1ccc(Br)cc1 (stereo not drawn)	none
CCN1CCN(C(=O)Nc2ccc(C)c(Cl)c2)CC1	none
CCOC(=O)c1c(NC(=O)COc2ccc(C)cc2)sc2c1CCCC2	GPR151 activ 5.1 | GPR151 confirm inactive | GPR119 ag inactive
CCOC(=O)c1ccccc1NC(=O)c1cn(-c2ccc(F)cc2F)c(=O)c2ccccc12	GPR151 activ 6.7 | GPR151 confirm inactive | GPR119 ag inactive
CC(C(O)c1ccc(O)cc1)N1CCC(Cc2ccccc2)CC1 (stereo not drawn)	GPR151 activ 10! | GPR151 confirm inactive | GPR119 ag inactive
O=C(CSc1nnc(-c2cccnc2)o1)c1cc2ccccc2oc1=O	GPR151 activ 6.2 | GPR151 confirm inactive | GPR119 ag inactive
COCCn1c(C)cc(/C=C2\C(=O)NC(=O)N(Cc3ccco3)C2=O)c1C	none
O=C(CCC1(Cc2ccco2)CCC(=O)N1)NCc1cc(C(F)(F)F)ccc1F (stereo not drawn)	none
CCC(Sc1nc2ccsc2c(=O)n1Cc1ccc2c(c1)OCO2)C(=O)NCc1ccco1 (stereo not drawn)	none
Cc1ccc(CNC(=O)C(C)SCc2ccccc2)cc1 (stereo not drawn)	GPR151 activ 8.1 | GPR151 confirm inactive | GPR119 ag inactive
CCCN1Cc2cccc(C(=O)O)c2C1=O	none
Cc1cc(NC(=O)CCN2CCN(C/C=C/c3ccccc3)CC2)ccc1Br	none
COc1ccc2ccc(=O)oc2c1	GPR151 activ 5.0 | GPR151 confirm inactive | GPR119 ag inactive
c1cnn(-c2ccnc(Nc3ccc(N4CCOCC4)cc3)c2)c1	none
CCN1/C(=C/c2ccc3cc(NC(C)=O)ccc3[n+]2CC)Sc2cc(C)ccc21	none
C=CC[n+]1c(-c2ccc(Cl)cc2)csc1NNC(=O)c1ccc(Br)cc1	none
Cc1ccc(-c2c(C(=O)Nc3ccc(C)cc3Br)oc(=O)c3ccccc23)cc1	none
COc1cc(CN2CCCCCC2)cc(OC)c1	none
O=C(CCC1(Cc2cccs2)CCC(=O)N1)NCCC1=CCCCC1 (stereo not drawn)	none
CCCCNS(=O)(=O)c1ccc(OC)c(Cl)c1Cl	none
Cc1nn(C(C)C(=O)N2CCCCCC2)c(C)c1[N+](=O)[O-] (stereo not drawn)	none
CC(=O)Nc1ccc(N2C(=O)/C(=C3/C(=O)N(C(C)=O)c4ccccc43)SC2=S)cc1	none
Nc1ccc2oc(-c3ccc(F)cc3)nc2c1	none
CC(C)=NNC(=O)CSCc1cccc(Br)c1	none
CC(C)CCNC(=O)NC(=O)COC(=O)c1cc2ccccc2oc1=O	GPR151 activ 12 | GPR151 confirm inactive | GPR119 ag inactive
O=C(Nc1ccccc1O)c1cccc(S(=O)(=O)N2CCCCC2)c1	none
COc1cc(C)c2c(c1)O/C(=C\c1ccc(OC)c(OC)c1OC)C2=O	GPR151 activ 7.5 | GPR151 confirm inactive | GPR119 ag inactive
COc1ccc(N2C(=O)CC(NC34CC5CC(CC(C5)C3)C4)C2=O)cc1 (stereo not drawn)	GPR151 activ 5.5 | GPR151 confirm inactive | GPR119 ag inactive
CCOc1ccc(CNc2cccc(F)c2)cc1	none
COc1cc(C=O)ccc1OCCCOc1cccc(Cl)c1	none
Cc1c(Cl)cccc1NC(=O)c1cc([N+](=O)[O-])ccc1N1CCN(C)CC1	GPR151 activ 6.2 | GPR151 confirm inactive | GPR119 ag inactive
Cc1ccc(OC(=O)c2ccc(N3C(=O)c4cccc([N+](=O)[O-])c4C3=O)cc2)cc1C	GPR151 activ 5.9 | GPR151 confirm inactive | GPR119 ag inactive
COc1cc(Nc2ncc(C(=O)NCc3ccccc3)s2)cc(OC)c1OC	GPR151 activ 6.1 | GPR151 confirm inactive | GPR119 ag inactive
CCCNc1cc(C)nc(-c2ccc(C(=O)N3CCN(C)CC3)cc2)n1	none
CCCCn1c(C)c(Cc2ccccc2)[nH]c1=O	GPR151 activ 6.1 | GPR151 confirm inactive | GPR119 ag inactive
COc1ccc2nc(NCCNC(=O)c3cc(OC)c(OC)c(OC)c3)c(C#N)cc2c1	none
O=C(NCCCn1ccnc1)c1nn2c(c1Cl)NC(c1ccc(Cl)cc1)CC2C(F)(F)F (stereo not drawn)	none
O=C(O)c1ccc(/C=N/NC(=O)C2COc3ccccc3O2)cc1 (stereo not drawn)	none
COc1cc(C2NC(=O)NC(C)=C2C(C)=O)cc(Br)c1OCc1ccccc1 (stereo not drawn)	GPR151 activ 5.7 | GPR151 confirm inactive | GPR119 ag inactive
CCCC(=O)N1c2ccc(C)cc2C(=C2SC(C(=O)OC)=C(C(=O)OC)S2)C(=S)C1(C)C	none
NC(=O)c1cccc(N)c1	GPR151 activ 6.2! | GPR151 confirm inactive | GPR119 ag inactive
